Our source for the sensor-assay potency score (higher = more potent) values is the OligoGym collection.
Also: reference of the scale not given here.

For the first experiment, the target named is C14orf149. As to the kind of experiment: pooled miR-30 sensor sort-seq; sequence = guide strand. The conditions noted are these: shRNA.
TTATAAAGCTTGCTGTACCCGT registered a sensor-assay potency score (higher = more potent) of 0.0873.

The sequence TTCCCTGTGAATACTGAGCCAG had a sensor-assay potency score (higher = more potent) of -0.697.

Turning to TATAAGCATCTTTTCCATCTGT, the sensor-assay potency score (higher = more potent) worked out at 0.316.

Another experiment deals with C14orf181. The description is as above. Conditions: shRNA.
Take TGCACTGCCGCTTCCGACCGGG: the sensor-assay potency score (higher = more potent) is -0.747.

As for TATTTTAGCTTGGAGGTGGTGG, the sensor-assay potency score (higher = more potent) is -0.309.

Sequence TTCGGTTTTGTGCAAGGGGGAA registered a sensor-assay potency score (higher = more potent) of -0.823.

AAAGTGAAAGTCTTCGGAGTGA gave a sensor-assay potency score (higher = more potent) of 0.018.

With TAACCCTTCGCTGACCCGGCGT, the sensor-assay potency score (higher = more potent) is -0.821.

TTAGCTTGGAGGTGGTGGTGGG showed a sensor-assay potency score (higher = more potent) of -0.365.

TTTAGCTTGGAGGTGGTGGTGG had a sensor-assay potency score (higher = more potent) of 0.0381.

Take TTCGGAGTGAAGGAGGCGCTGC: the sensor-assay potency score (higher = more potent) is -1.09.

Consider TTCGCCTGGAGCGCGTCCCTTC, for which the sensor-assay potency score (higher = more potent) was -1.3.

Turning to AAAGTCTTCGGAGTGAAGGAGG, the sensor-assay potency score (higher = more potent) is -0.89.

For the sequence AGGTATTTTAGCTTGGAGGTGG, the sensor-assay potency score (higher = more potent) is -1.31.

Consider TAGCTTGGAGGTGGTGGTGGGG, for which the sensor-assay potency score (higher = more potent) is -0.69.

In another experiment the target is C15orf39. Described as above. The conditions noted are these: shRNA.
Consider TTTGTCCTGACCTTCACTGGTG, for which the sensor-assay potency score (higher = more potent) was -0.221.

The sequence TACCGGTAGAGTACAAGGGTGG displayed a sensor-assay potency score (higher = more potent) of -0.811.

As for ATAAGGAAAACTCAGTGTCTGG, the sensor-assay potency score (higher = more potent) is -1.35.

In turn, TAGAGAGAGAGGTCATCCCGGG showed a sensor-assay potency score (higher = more potent) of -0.132.

On to ATAGAGAGAGAGGTCATCCCGG, for which the sensor-assay potency score (higher = more potent) is -0.641.

In turn, TTCAGCATGCGTGAGGTGCAGC came in with a sensor-assay potency score (higher = more potent) of -0.396.

For TGGAGCTTCTCTTTCCTGCAGC, the sensor-assay potency score (higher = more potent) is -0.965.

TGGTGCTTCTGTGTCTATCTTT gave a sensor-assay potency score (higher = more potent) of -0.327.

TTGTCCTGACCTTCACTGGTGG returned a sensor-assay potency score (higher = more potent) of -0.545.

TTGTCAATGACAGGCATTGGTG displayed a sensor-assay potency score (higher = more potent) of -1.34.

In turn, TACACAGTCGCGCCACTGCAGG showed a sensor-assay potency score (higher = more potent) of -1.54.

The target in the next experiment is C15orf42. The experiment is described as above. The conditions noted are these: shRNA.
Sequence TTGATTTACAAGACAATAGGAG gave a sensor-assay potency score (higher = more potent) of 0.136.

The sequence TTAGTGATCTCTTTGAAGGGGA came in with a sensor-assay potency score (higher = more potent) of 0.326.

For TTGGTCTGACTTATCTTGCTGG, the sensor-assay potency score (higher = more potent) was -0.193.

As for TTTACTCTTACTAACTTCTGAA, the sensor-assay potency score (higher = more potent) is 0.249.

As to TACAACATGATTTCTCCTGTGG, the sensor-assay potency score (higher = more potent) is 0.642.

TAGGTTTAGAACTTCTTAGTGT yielded a sensor-assay potency score (higher = more potent) of 0.687.

As for TATACTATCCACAACATCTGAG, the sensor-assay potency score (higher = more potent) was 0.285.

Sequence TTCTTGATGAGCTATAGTGGAT came in with a sensor-assay potency score (higher = more potent) of -1.03.

TTCAACATCTTTAAGGAACGGC displayed a sensor-assay potency score (higher = more potent) of 0.686.

Regarding TTTAGGAACATTTTAACGGTTG, the sensor-assay potency score (higher = more potent) was -0.0807.

Turning to TTCATCTTCTGTCTCACTGGAG, the sensor-assay potency score (higher = more potent) came out at 0.162.

Turning to TTCAATTTGTCGAAGATTCTGT, the sensor-assay potency score (higher = more potent) was 0.525.
